This note sets out measurements from PubChem BioAssay.

A short description of test [1]: small molecules captured by biotinylated probe aFSTL3 – biochemical, small-molecule microarray, fluorescence 635/667, stem cell growth factor project, primary screen (AID 1064).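 Also: measures binding of the biotinylated anti-FSTL3 antibody to printed compounds.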 The conditions noted are these: higher = more signal.
A short description of test [2]: binders from COS7 lysate, DM2A8 probe, primary screen, torsin A project, cell lysate, small-molecule microarray, fluorescence 635/667 (AID 1065). The conditions noted are these: higher = more signal, COS7 lysate expressing mutant human TOR1A.
Test [3] can be described thus: small molecules captured by biotinylated probe aFGF2 – biochemical, small-molecule microarray, fluorescence 635/667, stem cell growth factor project, primary screen (AID 1067).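 Also: measures binding of biotinylated aFGF2 protein to printed compounds on slides; z-score merges feature fluorescence and signal-to-noise across triplicate slides.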 The conditions noted are these: higher = more signal.
A short description of test [4]: small molecules captured by biotinylated probe aFGF10 – biochemical, small-molecule microarray, fluorescence 635/667, stem cell growth factor project, primary screen (AID 1071).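 Also: score merges 667 nm spot intensity and signal to noise from triplicate slides.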 The conditions noted are these: higher = more signal.
Test [5] concerns the target Neurogenic locus notch homolog protein 2 (Homo sapiens) (UniProt Q04721). Kind of test: small molecules binding Notch2 protein – biochemical, small-molecule microarray, 635 nm fluorescence, stem cell growth factors, primary screen (AID 1073). The conditions noted are these: higher = more signal.
The target of test [6] is Pro-neuregulin-1, membrane-bound isoform (Homo sapiens) (UniProt Q02297). Nature of the test: small molecules binding neuregulin-1 protein – biochemical, small-molecule microarray, fluorescence 635/667, psychiatric disease protein project, primary screen (AID 1075).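 Also: score combines 667 nm spot fluorescence with signal to noise.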 As to conditions: NRG1 binding, 635 nm fluorescence, higher = more signal.
Chain of Pro-neuregulin-1, membrane-bound isoform (Homo sapiens) (Q02297 whole entry, looked up, the tested form may be a part, canonical isoform): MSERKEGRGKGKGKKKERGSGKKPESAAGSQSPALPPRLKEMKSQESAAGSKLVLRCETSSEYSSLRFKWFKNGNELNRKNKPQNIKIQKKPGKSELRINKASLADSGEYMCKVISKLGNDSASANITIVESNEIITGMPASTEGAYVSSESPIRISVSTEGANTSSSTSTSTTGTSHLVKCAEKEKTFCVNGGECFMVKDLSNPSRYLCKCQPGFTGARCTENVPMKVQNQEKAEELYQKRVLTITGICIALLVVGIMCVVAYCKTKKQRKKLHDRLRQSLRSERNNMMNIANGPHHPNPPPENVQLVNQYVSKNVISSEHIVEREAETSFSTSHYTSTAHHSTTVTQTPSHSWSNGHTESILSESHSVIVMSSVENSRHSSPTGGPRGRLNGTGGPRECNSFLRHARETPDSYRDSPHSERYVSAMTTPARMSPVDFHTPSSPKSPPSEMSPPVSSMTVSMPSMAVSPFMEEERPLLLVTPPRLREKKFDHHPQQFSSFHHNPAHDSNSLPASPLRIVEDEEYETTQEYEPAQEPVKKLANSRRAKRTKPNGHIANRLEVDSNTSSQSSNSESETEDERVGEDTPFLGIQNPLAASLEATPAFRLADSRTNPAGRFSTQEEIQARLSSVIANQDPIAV
Test [7] relates to Neuregulin-1 EGF-like domain. Kind of test: small molecules binding NRG1 EGF domain – biochemical, small-molecule microarray, 635 nm fluorescence, primary screen (AID 1081).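 Also: binding of the protein to compounds printed on small-molecule microarray slides.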 As to conditions: higher = more signal.
Test [8] in a line: FRG1 expression reporter modulators in myotubes – cell-based, C2C12 myotubes, firefly/Renilla luciferase, luminescence, FRG1 inhibition for FSHD, primary screen (AID 1084). As to conditions: FRG1 promoter luciferase, higher = more signal, called active from +8 up or from −8 down.
Test [9] in a line: small molecules captured by biotinylated probe aFST – biochemical, small-molecule microarray, fluorescence 635/667, stem cell growth factor project, primary screen (AID 1086).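 Also: score merges 667 nm fluorescence with signal-to-noise of each printed compound spot.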 The conditions noted are these: higher = more signal.
The nature of test [10]: binders of probe aHhip on microarray, primary screen, stem cell growth factor project, biochemical, small-molecule microarray, fluorescence 635/667 (AID 1087).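 Also: score merges spot fluorescence at 667nm with spot signal to noise ratio.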 The conditions noted are these: higher = more signal.
Test [11] concerns PRMT1 (protein arginine N-methyltransferase 1). Kind of test: small molecules binding arginine methyltransferase PRMT1 – biochemical, small-molecule microarray, 635 nm fluorescence, primary screen (AID 1088).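 Also: binding of Prmt1 protein to compounds spotted on small-molecule microarray slides.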 As to conditions: higher = more signal.
Test [12] in a line: growth effects on S. cerevisiae YJM789 – YJM789 clinical isolate, OD600, 24 h, basal, primary screen (AID 1089).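 Also: growth of clinical yeast isolate S. cerevisiae YJM 789 seeded 1000 cells per well; test concentration not given here.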 The conditions noted are these: higher = more signal, called active from +8 up or from −8 down.
Test [13] in a line: S. pombe growth modifiers, basal conditions – strain 972, OD600, 24 h, no modulator, primary screen (AID 1090).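 Also: basal condition with compound alone and no growth modifier present; test concentration not given here.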 As to conditions: S. pombe 972 growth, higher = more signal, called active from +8 up or from −8 down.
Test [14] can be described thus: budding yeast growth modifiers under rapamycin – strain BY4716, OD600, 96 h, primary screen (AID 1091). Also: test concentration not given here. As to conditions: S. cerevisiae BY4716 + rapamycin, higher = more signal, called active from +8 up or from −8 down.
In test [15] the target is Torsin-1A-interacting protein 2 (Homo sapiens) (UniProt Q8NFQ8). Kind of test: small molecules binding lysate-expressed LULL1 – cell lysate, human LULL1 lysate, 635/667 nm fluorescence, primary screen (AID 1092).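 Also: probe is lysate of COS7 cells overexpressing human LULL1; score merges per-feature 667 nm fluorescence with signal-to-noise.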 The conditions noted are these: small-molecule microarray, hLULL1 lysate binding, 635 nm fluorescence; higher = more signal.
Chain of Torsin-1A-interacting protein 2 (Homo sapiens) (Q8NFQ8 whole entry, looked up): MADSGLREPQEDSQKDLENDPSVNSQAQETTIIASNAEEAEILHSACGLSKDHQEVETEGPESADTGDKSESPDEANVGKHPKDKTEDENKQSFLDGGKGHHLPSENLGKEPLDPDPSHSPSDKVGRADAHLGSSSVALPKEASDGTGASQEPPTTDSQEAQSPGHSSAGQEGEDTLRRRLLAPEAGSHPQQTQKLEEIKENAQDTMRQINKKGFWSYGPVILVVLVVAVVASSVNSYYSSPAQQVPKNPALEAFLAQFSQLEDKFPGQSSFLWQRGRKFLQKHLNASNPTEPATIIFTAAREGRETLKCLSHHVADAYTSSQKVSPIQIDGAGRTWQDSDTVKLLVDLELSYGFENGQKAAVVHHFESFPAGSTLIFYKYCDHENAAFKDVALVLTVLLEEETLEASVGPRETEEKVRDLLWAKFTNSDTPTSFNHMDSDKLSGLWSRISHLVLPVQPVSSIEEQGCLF
Test [16] in a line: optical density change of DRC41 E. coli – strain DRC41, OD650, 24 h, E. coli filamentation project, primary screen (AID 1093).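 Also: MC1000 strain lacking acrAB efflux and sulA so SOS filamentation is blocked; test concentration not given here.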 As to conditions: E. coli DRC41 growth, higher = more signal, called active from +8 up or from −8 down.
Test [17] in a line: probe aLefty2 binding to arrayed compounds – biochemical, biotinylated probe, 635/667 nm fluorescence, primary screen (AID 1094).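 Also: score merges spot fluorescence near 667 nm with spot signal-to-noise ratio.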 The conditions noted are these: small-molecule microarray, higher = more signal.
For test [18], the system named is Noggin (protein binding on small-molecule microarray). Kind of test: small molecules binding Noggin protein – biochemical, 635/667 nm fluorescence, primary screen (AID 1095).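 Also: score merges 667 nm feature fluorescence with signal to noise over triplicate slides.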 As to conditions: 635 nm fluorescence, higher = more signal.
In test [19] the target is Neurogenic locus notch homolog protein 3 (Homo sapiens) (UniProt Q9UM47). Kind of test: small molecules binding NOTCH3 protein – biochemical, 635/667 nm fluorescence, primary screen (AID 1096). The conditions noted are these: small-molecule microarray, 635 nm fluorescence, higher = more signal.
Chain of Neurogenic locus notch homolog protein 3 (Homo sapiens) (Q9UM47 whole entry, looked up): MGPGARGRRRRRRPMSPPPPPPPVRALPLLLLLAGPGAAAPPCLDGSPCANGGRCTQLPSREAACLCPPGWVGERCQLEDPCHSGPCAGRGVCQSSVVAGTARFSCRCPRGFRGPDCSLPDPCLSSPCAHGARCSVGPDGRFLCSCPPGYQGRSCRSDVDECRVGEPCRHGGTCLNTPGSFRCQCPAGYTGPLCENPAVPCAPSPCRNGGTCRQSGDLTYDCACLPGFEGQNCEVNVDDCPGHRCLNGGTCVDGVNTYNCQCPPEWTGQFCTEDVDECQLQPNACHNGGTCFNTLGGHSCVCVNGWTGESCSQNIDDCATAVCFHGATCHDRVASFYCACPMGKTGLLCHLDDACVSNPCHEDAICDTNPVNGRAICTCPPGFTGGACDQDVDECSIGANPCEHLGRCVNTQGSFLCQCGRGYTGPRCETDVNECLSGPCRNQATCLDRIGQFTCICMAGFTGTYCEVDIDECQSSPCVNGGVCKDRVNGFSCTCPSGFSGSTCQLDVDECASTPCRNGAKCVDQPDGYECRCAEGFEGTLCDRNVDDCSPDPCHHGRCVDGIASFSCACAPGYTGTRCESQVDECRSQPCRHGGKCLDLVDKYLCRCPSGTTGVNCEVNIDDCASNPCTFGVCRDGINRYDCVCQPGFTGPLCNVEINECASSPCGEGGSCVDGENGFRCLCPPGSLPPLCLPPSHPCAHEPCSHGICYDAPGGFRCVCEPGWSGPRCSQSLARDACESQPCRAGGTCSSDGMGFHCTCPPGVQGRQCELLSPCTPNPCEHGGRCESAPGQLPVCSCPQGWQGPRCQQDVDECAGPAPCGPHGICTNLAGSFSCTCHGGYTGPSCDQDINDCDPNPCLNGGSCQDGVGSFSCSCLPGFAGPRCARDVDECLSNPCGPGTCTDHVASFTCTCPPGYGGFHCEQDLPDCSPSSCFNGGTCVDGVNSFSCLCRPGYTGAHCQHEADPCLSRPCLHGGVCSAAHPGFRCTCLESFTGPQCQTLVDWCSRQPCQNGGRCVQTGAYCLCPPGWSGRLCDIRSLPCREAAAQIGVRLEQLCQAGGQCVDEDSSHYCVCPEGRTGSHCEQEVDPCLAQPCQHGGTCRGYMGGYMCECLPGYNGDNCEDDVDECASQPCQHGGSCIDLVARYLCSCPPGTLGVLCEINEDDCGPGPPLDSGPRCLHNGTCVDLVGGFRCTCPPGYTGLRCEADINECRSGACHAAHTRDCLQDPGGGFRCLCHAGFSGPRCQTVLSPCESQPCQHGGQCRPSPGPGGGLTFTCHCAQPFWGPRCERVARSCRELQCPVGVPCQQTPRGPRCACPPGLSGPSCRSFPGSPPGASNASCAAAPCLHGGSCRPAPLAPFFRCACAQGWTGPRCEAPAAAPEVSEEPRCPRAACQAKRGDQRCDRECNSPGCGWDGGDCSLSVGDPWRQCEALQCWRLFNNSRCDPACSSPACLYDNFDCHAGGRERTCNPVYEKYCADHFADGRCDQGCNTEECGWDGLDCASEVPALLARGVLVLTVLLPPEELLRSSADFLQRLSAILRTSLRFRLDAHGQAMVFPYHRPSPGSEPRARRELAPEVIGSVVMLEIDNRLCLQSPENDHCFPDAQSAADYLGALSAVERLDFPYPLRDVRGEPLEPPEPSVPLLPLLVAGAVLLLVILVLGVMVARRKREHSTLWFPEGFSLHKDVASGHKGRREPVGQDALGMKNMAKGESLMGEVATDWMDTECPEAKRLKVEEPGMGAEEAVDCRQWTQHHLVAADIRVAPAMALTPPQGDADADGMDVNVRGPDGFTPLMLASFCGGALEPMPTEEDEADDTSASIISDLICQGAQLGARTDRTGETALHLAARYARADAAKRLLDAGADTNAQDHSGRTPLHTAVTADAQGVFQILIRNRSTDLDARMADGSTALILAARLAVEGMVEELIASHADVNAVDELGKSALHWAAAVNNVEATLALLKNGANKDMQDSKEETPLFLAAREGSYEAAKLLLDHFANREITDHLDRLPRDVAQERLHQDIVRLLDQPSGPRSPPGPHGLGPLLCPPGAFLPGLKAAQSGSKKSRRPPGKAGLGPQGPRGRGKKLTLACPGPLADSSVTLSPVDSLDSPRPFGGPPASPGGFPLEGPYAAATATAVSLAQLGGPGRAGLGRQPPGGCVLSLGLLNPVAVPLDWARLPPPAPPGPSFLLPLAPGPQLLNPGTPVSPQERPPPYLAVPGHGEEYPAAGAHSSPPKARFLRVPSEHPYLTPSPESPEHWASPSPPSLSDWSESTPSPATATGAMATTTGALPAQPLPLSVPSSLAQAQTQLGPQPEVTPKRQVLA
The nature of test [20]: probe aEGFR binding to arrayed compounds – biochemical, biotinylated probe, 635/667 nm fluorescence, primary screen (AID 1097).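 Also: probe is a biotinylated anti-EGFR antibody binding compounds printed on slides; score combines fluorescence near 667 nm and signal to noise of each spot.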 As to conditions: small-molecule microarray, higher = more signal.

Molecules are shown by their SMILES. Calls of active or inactive are those of the source.

As for `CN(C)CCCNC(=O)[C@@]1(C)c2ccccc2C(=O)N(Cc2ccccc2)[C@H]1c1ccc(CO)cc1`, the composite z-score in [1] was 1.2; in test [2], -0.333; in [3], -0.116; in test [4], -0.305; in test [5], -0.675; in [6] it was 1.62. In addition, the composite z-score in test [7] was 0.562; in [9], -0.0584; in [10], -0.0074; in test [11], 0.988; in [15], 2.82; in [17], 0.151. Also, the composite z-score in test [18] was 0.0474; in test [19], -0.652; in test [20], -0.0639. In addition, the z-score in test [8] is -0.839 (inactive); in [12], -0.466 (inactive); in [13], -0.505 (inactive); in test [14], -0.577 (inactive); in [16], 1.16 (inactive).
With `COC(=O)C(CC#Cc1ccc2c(c1)[C@]1(C(=O)N2)[C@H](c2ccccc2OCCO)N2[C@H](c3ccccc3)[C@H](c3ccccc3)OC(=O)[C@H]2[C@@H]1C(=O)NC[C@H](O)c1ccccc1)C(=O)OC`, the composite z-score in test [1] is -0.881; in test [2] it was 0.711; in [3], -0.0307; in test [4], 0.767; in test [5], 0.982; in [6] it was 1.36. The composite z-score is 1.25 in test [7]; -0.158 in test [9]; -0.4 in test [10]; 1.54 in [11]; 3.25 in test [15]; -0.324 in [17]. For the same compound, the composite z-score is 1.1 in [18], 1.04 in test [19] and -0.147 in [20]. The z-score is -1.42 (inactive) in test [8]; 2.51 (inactive) in test [12]; 1.32 (inactive) in test [13]; 4.78 (inactive) in test [14]; 0.282 (inactive) in [16].
For `C=CCOC(=O)[C@H]1[C@@H]2C(=O)O[C@@H](c3ccccc3)[C@@H](c3ccccc3)N2[C@@H](c2ccc(OCCOC(=O)[C@@H]3C[C@@H]4C(=O)N5CCC[C@H]5C(=O)N4[C@@H]3c3ccc(O)cc3)cc2)[C@]12C(=O)Nc1ccc(I)cc12`, the composite z-score in [1] was 0.011; in test [2] it was -0.123; in test [3], -0.201; in test [4] it was 0.126; in test [5], 0.344; in test [6] it was 0.929. The composite z-score in test [7] is 0.718; in test [9] it was -0.0935; in [10], -0.367; in test [11] it was 1.42; in test [15], 1.03; in test [17] it was -0.138. Besides, the results for the composite z-score in test [18], in test [19] and in test [20] were 0.674, 0.169 and -0.194, respectively. In addition, the z-score in test [8] is 0.308 (inactive); in [12] it was 0.882 (inactive); in [13], 0.25 (inactive); in test [14], 2.77 (inactive); in test [16] it was -0.333 (inactive).
On to `COCCOC(=O)N1C(=O)[C@@]2(c3cc(C#CCC(C(=O)OC)C(=O)OC)ccc31)[C@H](C(=O)N1CCc3cc(OC)c(OC)cc3C1)[C@H]1C(=O)O[C@H](c3ccccc3)[C@H](c3ccccc3)N1[C@@H]2c1ccc(OCCO)cc1`, for which the composite z-score in test [1] was -0.63; in test [2], 0.527; in test [3] it was -0.0099; in test [4], 0.411; in [5], 1.31; in test [6], 1.07. Also, the composite z-score in test [7] is 1.31; in test [9] it was 0.479; in test [10] it was 0.0749; in [11] it was 1.54; in test [15] it was 2.73; in test [17], -0.0259. In addition, the results for the composite z-score in test [18], in test [19] and in test [20] were 1.4, 1.08 and 0.0961, respectively. For the same compound, the z-score in [8] was 1.08 (inactive); in test [12], 1.94 (inactive); in test [13], 0.667 (inactive); in [14] it was 4.23 (inactive); in test [16], -0.402 (inactive).
`Cc1ccc(S[C@]2(C(=O)NCCCN(C)C)CC(=O)N(C3CCCCC3)[C@@H]2c2ccc(CO)cc2)cc1`: the composite z-score in test [1] is 0.655; in test [2], -1.19; in [3], -0.0885; in test [4], -0.418; in [5] it was -0.503; in test [6] it was 1.43. Besides, the composite z-score is 0.98 in [7]; -0.249 in test [9]; -0.132 in test [10]; -0.0316 in test [11]; 0.555 in [15]; 0.0321 in [17]. Further, the composite z-score in test [18] was -0.561; in test [19] it was -0.662; in test [20] it was -0.106. Also, the z-score is -0.404 (inactive) in test [8]; -0.96 (inactive) in test [12]; -2.22 (inactive) in test [13]; -0.655 (inactive) in [14]; 0.457 (inactive) in test [16].
As to `COCCOC(=O)N1C(=O)[C@@]2(c3cc(C#CC4=CCCCC4)ccc31)[C@H](C(=O)N1CCCCCCC1)[C@H]1C(=O)O[C@H](c3ccccc3)[C@H](c3ccccc3)N1[C@@H]2c1ccc(O)cc1`, the composite z-score is 0.804 in test [1]; 0.0395 in test [2]; -0.0226 in test [3]; 0.119 in test [4]; 0.464 in test [5]; -0.215 in [6]. For the same compound, the composite z-score in test [7] is 1.14; in [9], 0.409; in test [10], -0.31; in [11], 1.56; in test [15] it was 2.88; in test [17], 0.295. Besides, the composite z-score was determined as 0.795 in test [18], 0.807 in [19] and 0.0383 in [20]. Moreover, the z-score in test [8] is -0.472 (inactive); in [12], -1.17 (inactive); in [13], 0.509 (inactive); in test [14], 0.983 (inactive); in test [16], 1.53 (inactive).
As for `CCOC(=O)c1ccc(NC(=O)O[C@H]2[C@H](OC(=O)Nc3ccc4c(c3)OCO4)[C@@H](OC(=O)Nc3ccc4c(c3)OCO4)[C@@H](OC)O[C@@H]2CO)cc1`, the composite z-score in [1] is -0.0691; in test [2], 0.816; in test [3], 0.0121; in test [4], 1.03; in test [5], 1.39; in test [6], 1.74. Further, the composite z-score in test [7] is 1.35; in test [9], 0.474; in [10], -0.318; in test [11], 1.53; in [15] it was 3.27; in test [17], 0.119. The composite z-score in test [18] stood at 1.07; in test [19], 1; in test [20] it was 0.0815. For the same compound, the z-score is 6.39 (inactive) in test [8]; 1.38 (inactive) in [12]; 2.29 (inactive) in test [13]; 7.12 (inactive) in test [14]; 1.15 (inactive) in [16].
